Paper PMC5540273 (PLoS ONE, 2017)

The molecules below were run on EPHA5. Conditions: concentration: 1 μM, replicates: in singlicate; n = 1.
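Note: KINOMEscan kinase panel screen.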

Row | Compound | %Inh
1 | CCn1c(-c2ccoc2)nc2cnccc21 [SB-733887] | 0%
2 | O=c1cc(N2CCOCC2)nc2n(Cc3ccc(F)c(Cl)c3)ccn12 [GSK2297099] | 0%
3 | Cc1cccc(-c2nc(Nc3ccc4c(cnn4C)c3)c3ccccc3n2)n1 [GW876731] | 1%
4 | Cl.NS(=O)(=O)c1cccc(Nc2cc(-c3ccc(F)cc3)n[nH]2)c1 [GW824645] | 0%
5 | COc1cc(Nc2nccc(N3CCC(NC(=O)C4COc5ccccc5O4)C3)n2)cc(OC)c1OC (stereo not drawn) [GSK1379761] | 0%
6 | COC(=O)c1c(-c2ccccc2)c2cc(Br)ccc2c(=O)n1Cc1ccc(NC(=O)CCC(=O)O)cc1 | 7%
7 | CN1C(=O)C(Nc2cc(Cl)c(O)c(Cl)c2)=C(c2ccc(Cl)cc2)C1=O [SB-404321] | 8%
8 | CCC(=O)c1c(-c2ccccc2)c2cc(Cl)ccc2c(=O)n1Cc1cc(S(C)(=O)=O)n(CC(N)=O)n1 | 0%
9 | Nc1ncnc2c1ncn2-c1ccc(Cl)cc1 [AH2635] | 0%
10 | O=C(NCc1cccs1)c1cc(C(=O)c2c(Cl)cccc2Cl)c[nH]1 [GW823670] | 0%
11 | CCn1c(-c2nonc2N)nc2ccccc21 [SB-693162/GW549034] | 0%
12 | O=C(NCCNc1ccnc(Nc2ccc(F)cc2)n1)Nc1ccc2c(c1)OCO2 [GSK1379882] | 0%
13 | COc1ccc(Nc2nccc(N3CCC(NS(=O)(=O)c4ccc(NC(C)=O)cc4)C3)n2)cc1 (stereo not drawn) [GSK1379729] | 7%
14 | COc1cc2nccc(Nc3cccc(Oc4ccccc4)c3)c2cc1OC.Cl [GW284543] | 0%
15 | O=C(Nc1ccc2c(c1)OCO2)NC1CCN(c2ccnc(NCc3ccc(F)cc3)n2)CC1 [GSK1379859] | 0%
16 | Nc1ncnc2c1ncn2-c1cccc(F)c1 [SKF-97560] | 0%
17 | COc1ccc(-c2cc3c(C)nc(N)nc3n([C@H]3CC[C@H](O)CC3)c2=O)cn1 | 0%
18 | COc1ccc(CNC(=O)NC2CCN(c3ccnc(Nc4ccc(F)cc4)n3)C2)cc1 (stereo not drawn) [GSK1379706] | 0%

Row | Compound | %Inh
19 | Nc1ncnc2c1ncn2-c1cccc2ccccc12 [SKF-97184] | 0%
20 | COc1cccc(C2=C(N(C)c3ccccc3)C(=O)NC2=O)c1 [SB-334865] | 0%
21 | Nc1nc(N)c2nc(-c3ccccc3)[nH]c2n1 [SKF-12778] | 3%
22 | COc1cc2ncn(-c3cc(OCc4ccncc4Br)c(C(N)=O)s3)c2cc1OC [GW854278] | 0%
23 | Nc1n[nH]c2nnc(-c3ccccc3)c(-c3ccccc3)c12 [GW554060] | 0%
24 | Nc1nc(-c2ccccc2F)c(-c2ccnc3ccccc23)s1 [GW560459] | 0%
25 | Nc1nccc2scc(-c3ccc4c(c3)CCN4C(=O)Cc3ccccc3)c12 [GSK2576924] | 0%
26 | Cc1cccc(-c2cc(-c3c[nH]nc3-c3ccccn3)ccn2)c1 [GW679395] | 0%
27 | Cc1ccc(-c2ccc3c(ccc4sc5c(c43)NC[C@@H](C)N=C5N(C)C)n2)cn1 | 0%
28 | CCCNC(=O)Nc1ccc(Oc2ncnc3ccn(C)c23)cc1 | 12%
29 | CCCC(=O)Nc1n[nH]c2ncc(-c3cccc4ccccc34)cc12 [SB-642057] | 0%
30 | CCC(=O)c1c(-c2ccccc2)c2cc(Cl)ccc2c(=O)n1Cc1ccc(C(=O)O)cc1 | 0%
31 | COc1cc2ncn(-c3cc(OCCCc4ccccc4)c(C(N)=O)s3)c2cc1OC [GSK205189] | 1%
32 | Cc1cc(Nc2nc(-c3cccc(C)n3)nc3ccccc23)ccn1 [GW872411] | 0%
33 | COc1ccc(-c2cc3c(C)nc(N)nc3n([C@H]3CC[C@H](OCCO)CC3)c2=O)cn1 | 11%
34 | O=C(Nc1n[nH]c2nc(-c3ccccc3)c(Cl)cc12)C1CC1 [SB-734909] | 0%
35 | COc1cc2ncn(-c3cc(OCc4ccc(S(C)(=O)=O)cc4)c(C(N)=O)s3)c2cc1OC [GW869979] | 0%
36 | CN1C(=O)C(Nc2ccccc2)=C(c2ccccc2)C1=O [SB-300079] | 4%

These molecules were tested on EPHA6. Conditions: concentration: 1 μM, replicates: in singlicate; n = 1.

Row | Compound | %Inh
37 | CCn1c(-c2ccoc2)nc2cnccc21 [SB-733887] | 7%
38 | O=c1cc(N2CCOCC2)nc2n(Cc3ccc(F)c(Cl)c3)ccn12 [GSK2297099] | 0%
39 | Cc1cccc(-c2nc(Nc3ccc4c(cnn4C)c3)c3ccccc3n2)n1 [GW876731] | 0%
40 | Cl.NS(=O)(=O)c1cccc(Nc2cc(-c3ccc(F)cc3)n[nH]2)c1 [GW824645] | 0%
41 | COc1cc(Nc2nccc(N3CCC(NC(=O)C4COc5ccccc5O4)C3)n2)cc(OC)c1OC (stereo not drawn) [GSK1379761] | 0%
42 | COC(=O)c1c(-c2ccccc2)c2cc(Br)ccc2c(=O)n1Cc1ccc(NC(=O)CCC(=O)O)cc1 | 31%
43 | CN1C(=O)C(Nc2cc(Cl)c(O)c(Cl)c2)=C(c2ccc(Cl)cc2)C1=O [SB-404321] | 0%
44 | CCC(=O)c1c(-c2ccccc2)c2cc(Cl)ccc2c(=O)n1Cc1cc(S(C)(=O)=O)n(CC(N)=O)n1 | 0%
45 | Nc1ncnc2c1ncn2-c1ccc(Cl)cc1 [AH2635] | 0%
46 | O=C(NCc1cccs1)c1cc(C(=O)c2c(Cl)cccc2Cl)c[nH]1 [GW823670] | 0%
47 | CCn1c(-c2nonc2N)nc2ccccc21 [SB-693162/GW549034] | 0%
48 | O=C(NCCNc1ccnc(Nc2ccc(F)cc2)n1)Nc1ccc2c(c1)OCO2 [GSK1379882] | 0%
49 | COc1ccc(Nc2nccc(N3CCC(NS(=O)(=O)c4ccc(NC(C)=O)cc4)C3)n2)cc1 (stereo not drawn) [GSK1379729] | 31%
50 | COc1cc2nccc(Nc3cccc(Oc4ccccc4)c3)c2cc1OC.Cl [GW284543] | 0%
51 | O=C(Nc1ccc2c(c1)OCO2)NC1CCN(c2ccnc(NCc3ccc(F)cc3)n2)CC1 [GSK1379859] | 8%
52 | Nc1ncnc2c1ncn2-c1cccc(F)c1 [SKF-97560] | 0%
53 | COc1ccc(-c2cc3c(C)nc(N)nc3n([C@H]3CC[C@H](O)CC3)c2=O)cn1 | 0%
54 | COc1ccc(CNC(=O)NC2CCN(c3ccnc(Nc4ccc(F)cc4)n3)C2)cc1 (stereo not drawn) [GSK1379706] | 0%

Row | Compound | %Inh
55 | Nc1ncnc2c1ncn2-c1cccc2ccccc12 [SKF-97184] | 0%
56 | COc1cccc(C2=C(N(C)c3ccccc3)C(=O)NC2=O)c1 [SB-334865] | 0%
57 | Nc1nc(N)c2nc(-c3ccccc3)[nH]c2n1 [SKF-12778] | 8%
58 | COc1cc2ncn(-c3cc(OCc4ccncc4Br)c(C(N)=O)s3)c2cc1OC [GW854278] | 0%
59 | Nc1n[nH]c2nnc(-c3ccccc3)c(-c3ccccc3)c12 [GW554060] | 28%
60 | Nc1nc(-c2ccccc2F)c(-c2ccnc3ccccc23)s1 [GW560459] | 0%
61 | Nc1nccc2scc(-c3ccc4c(c3)CCN4C(=O)Cc3ccccc3)c12 [GSK2576924] | 2%
62 | Cc1cccc(-c2cc(-c3c[nH]nc3-c3ccccn3)ccn2)c1 [GW679395] | 13%
63 | Cc1ccc(-c2ccc3c(ccc4sc5c(c43)NC[C@@H](C)N=C5N(C)C)n2)cn1 | 0%
64 | CCCNC(=O)Nc1ccc(Oc2ncnc3ccn(C)c23)cc1 | 8%
65 | CCCC(=O)Nc1n[nH]c2ncc(-c3cccc4ccccc34)cc12 [SB-642057] | 0%
66 | CCC(=O)c1c(-c2ccccc2)c2cc(Cl)ccc2c(=O)n1Cc1ccc(C(=O)O)cc1 | 6%
67 | COc1cc2ncn(-c3cc(OCCCc4ccccc4)c(C(N)=O)s3)c2cc1OC [GSK205189] | 5%
68 | Cc1cc(Nc2nc(-c3cccc(C)n3)nc3ccccc23)ccn1 [GW872411] | 0%
69 | COc1ccc(-c2cc3c(C)nc(N)nc3n([C@H]3CC[C@H](OCCO)CC3)c2=O)cn1 | 11%
70 | O=C(Nc1n[nH]c2nc(-c3ccccc3)c(Cl)cc12)C1CC1 [SB-734909] | 13%
71 | COc1cc2ncn(-c3cc(OCc4ccc(S(C)(=O)=O)cc4)c(C(N)=O)s3)c2cc1OC [GW869979] | 0%
72 | CN1C(=O)C(Nc2ccccc2)=C(c2ccccc2)C1=O [SB-300079] | 0%
